Targets with a hit are over-represented here; the source holds about 7,900 in all. About 0.6% of all pairs of compound and target were hits.
What follows are targets tested with Cc1nc(Nc2n[nH]c3c2CN(C(=O)N[C@H](CN(C)C)c2ccccc2)C3(C)C)c2sccc2n1 (assay: log2 fold change, soluble protein after heating vs DMSO (PISA); higher = thermal stabilisation; K562 cells, 10 uM, 30 min; active = over 0.2 and 3.5 SD of the protein, either way, in both replicates (recomputed)).
Procedure, shortened: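 K562 cells at 2×10^6 cells/mL were treated for 30 min with 10 μM compound, and aliquots were heated for 3 min over 48°C-58°C before pooling. Extraction used PBS with 0.5% NP-40 at 4°C, and soluble protein was the supernatant after 21,000xg for 90 min, measured by TMTpro 16plex LC-MS/MS with channel sums equalised. Thermal stability values, relative to control samples and from duplicates, are log2 fold changes.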

Chain of UniProt Q14978 (Q14978 whole entry, looked up): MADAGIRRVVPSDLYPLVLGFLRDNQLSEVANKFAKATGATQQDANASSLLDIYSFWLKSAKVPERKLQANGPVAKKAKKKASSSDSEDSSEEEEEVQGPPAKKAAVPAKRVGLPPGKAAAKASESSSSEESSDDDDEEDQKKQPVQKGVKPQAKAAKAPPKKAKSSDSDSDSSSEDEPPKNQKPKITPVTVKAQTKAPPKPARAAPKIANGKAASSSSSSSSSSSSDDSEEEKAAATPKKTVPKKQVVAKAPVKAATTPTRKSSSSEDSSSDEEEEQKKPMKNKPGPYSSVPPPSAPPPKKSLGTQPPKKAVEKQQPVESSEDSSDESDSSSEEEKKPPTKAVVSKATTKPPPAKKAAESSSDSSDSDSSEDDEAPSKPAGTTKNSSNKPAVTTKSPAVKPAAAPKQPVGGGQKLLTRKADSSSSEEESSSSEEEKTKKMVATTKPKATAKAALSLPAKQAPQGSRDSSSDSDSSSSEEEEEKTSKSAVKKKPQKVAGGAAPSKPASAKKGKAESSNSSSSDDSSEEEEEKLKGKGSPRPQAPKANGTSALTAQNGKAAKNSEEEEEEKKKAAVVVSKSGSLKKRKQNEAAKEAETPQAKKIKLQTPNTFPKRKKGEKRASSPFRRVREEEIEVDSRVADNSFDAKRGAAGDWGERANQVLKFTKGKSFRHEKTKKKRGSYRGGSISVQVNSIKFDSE
Chain of UniProt P00846 (P00846 whole entry, looked up): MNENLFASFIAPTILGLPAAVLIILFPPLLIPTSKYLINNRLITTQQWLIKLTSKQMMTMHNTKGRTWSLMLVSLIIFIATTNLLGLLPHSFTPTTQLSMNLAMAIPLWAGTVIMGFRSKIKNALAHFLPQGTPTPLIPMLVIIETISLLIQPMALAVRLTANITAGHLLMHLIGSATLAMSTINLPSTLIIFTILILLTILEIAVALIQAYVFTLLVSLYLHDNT
Chain of UniProt P43246 (P43246 whole entry, looked up): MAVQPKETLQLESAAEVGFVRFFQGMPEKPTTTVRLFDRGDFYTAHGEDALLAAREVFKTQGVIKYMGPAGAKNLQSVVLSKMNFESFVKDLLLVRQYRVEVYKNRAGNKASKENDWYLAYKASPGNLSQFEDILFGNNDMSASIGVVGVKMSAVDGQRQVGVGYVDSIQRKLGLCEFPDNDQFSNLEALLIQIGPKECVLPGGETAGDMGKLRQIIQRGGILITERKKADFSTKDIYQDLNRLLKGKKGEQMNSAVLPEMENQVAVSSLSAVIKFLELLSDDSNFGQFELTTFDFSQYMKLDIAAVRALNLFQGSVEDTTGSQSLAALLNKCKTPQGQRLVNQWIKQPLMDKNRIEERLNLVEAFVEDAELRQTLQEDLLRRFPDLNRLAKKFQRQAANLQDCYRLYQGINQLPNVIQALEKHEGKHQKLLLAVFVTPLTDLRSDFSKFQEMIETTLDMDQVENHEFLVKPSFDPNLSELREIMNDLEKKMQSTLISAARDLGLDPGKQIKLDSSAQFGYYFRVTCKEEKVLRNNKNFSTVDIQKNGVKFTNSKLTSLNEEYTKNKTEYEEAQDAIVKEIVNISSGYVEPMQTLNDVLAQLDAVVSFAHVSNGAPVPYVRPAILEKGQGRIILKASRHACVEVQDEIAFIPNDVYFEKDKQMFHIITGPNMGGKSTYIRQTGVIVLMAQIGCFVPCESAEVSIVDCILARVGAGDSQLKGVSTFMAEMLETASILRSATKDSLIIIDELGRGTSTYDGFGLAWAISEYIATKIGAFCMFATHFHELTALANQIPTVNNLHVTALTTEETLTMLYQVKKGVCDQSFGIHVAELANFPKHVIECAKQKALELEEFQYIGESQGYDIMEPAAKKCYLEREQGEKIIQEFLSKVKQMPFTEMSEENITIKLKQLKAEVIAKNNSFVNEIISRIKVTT
Chain of UniProt Q00013 (Q00013 whole entry, looked up): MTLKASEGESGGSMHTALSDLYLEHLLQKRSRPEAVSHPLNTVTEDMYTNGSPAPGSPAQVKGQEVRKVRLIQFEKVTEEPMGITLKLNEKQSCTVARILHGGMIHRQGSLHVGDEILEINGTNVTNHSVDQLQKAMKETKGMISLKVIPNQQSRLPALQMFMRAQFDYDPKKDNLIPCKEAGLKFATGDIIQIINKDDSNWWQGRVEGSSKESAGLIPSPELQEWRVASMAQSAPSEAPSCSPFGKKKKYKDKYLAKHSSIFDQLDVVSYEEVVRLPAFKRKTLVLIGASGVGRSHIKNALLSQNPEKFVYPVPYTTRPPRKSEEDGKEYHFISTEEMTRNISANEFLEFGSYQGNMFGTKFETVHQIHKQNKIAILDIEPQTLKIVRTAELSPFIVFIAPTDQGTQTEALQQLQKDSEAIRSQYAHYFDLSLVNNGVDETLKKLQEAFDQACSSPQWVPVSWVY
Chain of UniProt Q9UBD5 (Q9UBD5 whole entry, looked up): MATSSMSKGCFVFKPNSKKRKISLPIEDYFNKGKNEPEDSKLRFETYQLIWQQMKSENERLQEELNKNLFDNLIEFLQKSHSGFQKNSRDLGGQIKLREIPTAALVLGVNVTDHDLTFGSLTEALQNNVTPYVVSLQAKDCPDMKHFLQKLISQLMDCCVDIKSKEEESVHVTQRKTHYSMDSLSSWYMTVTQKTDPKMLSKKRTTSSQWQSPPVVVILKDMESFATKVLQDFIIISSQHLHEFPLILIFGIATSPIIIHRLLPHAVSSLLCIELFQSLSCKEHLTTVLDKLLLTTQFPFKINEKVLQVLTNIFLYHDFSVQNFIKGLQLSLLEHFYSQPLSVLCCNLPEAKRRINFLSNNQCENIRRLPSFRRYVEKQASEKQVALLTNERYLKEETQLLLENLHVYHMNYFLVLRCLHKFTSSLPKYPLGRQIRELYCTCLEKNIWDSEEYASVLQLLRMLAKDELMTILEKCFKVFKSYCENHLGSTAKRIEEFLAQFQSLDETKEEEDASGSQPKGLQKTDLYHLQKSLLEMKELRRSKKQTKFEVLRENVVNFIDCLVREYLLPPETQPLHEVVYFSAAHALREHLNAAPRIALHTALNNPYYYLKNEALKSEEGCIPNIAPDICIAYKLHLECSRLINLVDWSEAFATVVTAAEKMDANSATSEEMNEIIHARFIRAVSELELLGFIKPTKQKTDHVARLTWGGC
Chain of UniProt P46934 (P46934 whole entry, looked up): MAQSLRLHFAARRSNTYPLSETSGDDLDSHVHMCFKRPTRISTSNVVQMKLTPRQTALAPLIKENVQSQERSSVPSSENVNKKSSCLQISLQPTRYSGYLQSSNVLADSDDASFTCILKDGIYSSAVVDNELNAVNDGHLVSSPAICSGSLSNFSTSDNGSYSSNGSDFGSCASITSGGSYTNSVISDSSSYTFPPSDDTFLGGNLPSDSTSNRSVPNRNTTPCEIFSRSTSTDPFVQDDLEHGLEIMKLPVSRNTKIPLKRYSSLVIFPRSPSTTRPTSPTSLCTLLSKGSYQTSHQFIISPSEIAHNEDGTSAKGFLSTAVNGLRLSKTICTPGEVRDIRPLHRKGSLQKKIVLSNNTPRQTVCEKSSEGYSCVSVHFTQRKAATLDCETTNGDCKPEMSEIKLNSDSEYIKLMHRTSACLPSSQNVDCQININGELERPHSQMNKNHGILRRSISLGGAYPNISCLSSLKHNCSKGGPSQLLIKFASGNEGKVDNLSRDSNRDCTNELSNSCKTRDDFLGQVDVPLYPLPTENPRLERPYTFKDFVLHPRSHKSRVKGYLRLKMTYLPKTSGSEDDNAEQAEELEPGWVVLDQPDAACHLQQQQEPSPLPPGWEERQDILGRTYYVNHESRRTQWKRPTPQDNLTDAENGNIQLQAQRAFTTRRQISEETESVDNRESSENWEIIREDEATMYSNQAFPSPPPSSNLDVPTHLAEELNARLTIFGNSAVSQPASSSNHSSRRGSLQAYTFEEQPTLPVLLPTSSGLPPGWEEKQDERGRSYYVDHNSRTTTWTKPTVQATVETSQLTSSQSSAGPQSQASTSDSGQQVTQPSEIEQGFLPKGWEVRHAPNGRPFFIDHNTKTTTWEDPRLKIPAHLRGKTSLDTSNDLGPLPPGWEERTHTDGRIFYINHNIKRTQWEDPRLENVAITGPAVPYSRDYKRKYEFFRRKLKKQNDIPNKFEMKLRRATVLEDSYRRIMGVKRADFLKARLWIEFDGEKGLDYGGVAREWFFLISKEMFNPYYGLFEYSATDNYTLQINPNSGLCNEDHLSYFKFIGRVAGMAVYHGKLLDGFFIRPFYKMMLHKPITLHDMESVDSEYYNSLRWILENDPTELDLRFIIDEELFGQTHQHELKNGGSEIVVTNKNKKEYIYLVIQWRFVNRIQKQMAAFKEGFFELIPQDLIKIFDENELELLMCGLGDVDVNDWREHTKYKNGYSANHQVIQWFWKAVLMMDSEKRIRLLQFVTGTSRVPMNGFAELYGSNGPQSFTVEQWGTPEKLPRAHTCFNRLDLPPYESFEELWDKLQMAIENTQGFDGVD
Chain of UniProt Q9ULX3 (Q9ULX3 whole entry, looked up): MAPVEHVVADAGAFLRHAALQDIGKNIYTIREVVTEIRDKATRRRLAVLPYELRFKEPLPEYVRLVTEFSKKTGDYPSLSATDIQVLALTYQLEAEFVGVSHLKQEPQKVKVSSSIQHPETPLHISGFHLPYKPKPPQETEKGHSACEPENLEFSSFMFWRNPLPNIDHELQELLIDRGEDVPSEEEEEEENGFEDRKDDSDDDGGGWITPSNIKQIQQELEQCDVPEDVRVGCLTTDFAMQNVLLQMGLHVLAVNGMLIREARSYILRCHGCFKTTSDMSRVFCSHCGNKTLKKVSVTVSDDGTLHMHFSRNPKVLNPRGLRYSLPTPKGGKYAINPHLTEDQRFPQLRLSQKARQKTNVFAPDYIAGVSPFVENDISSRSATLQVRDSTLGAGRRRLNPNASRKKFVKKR
Chain of UniProt Q9H1E3 (Q9H1E3 whole entry, looked up): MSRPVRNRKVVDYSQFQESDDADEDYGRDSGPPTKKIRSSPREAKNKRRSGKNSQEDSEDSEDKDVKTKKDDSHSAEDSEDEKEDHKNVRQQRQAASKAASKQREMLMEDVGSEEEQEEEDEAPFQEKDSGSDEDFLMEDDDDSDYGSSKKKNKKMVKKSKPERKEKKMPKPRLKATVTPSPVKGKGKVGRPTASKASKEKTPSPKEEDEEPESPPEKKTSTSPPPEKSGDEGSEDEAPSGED

log2 fold change, inactive:
MSH2 (UniProt P43246) -0.103
MT-ATP6 (UniProt P00846) 0.005
MRPS2 (UniProt Q9Y399) 0.019
NOB1 (UniProt Q9ULX3) -0.005
MPP1 (UniProt Q00013) -0.179
NUCKS1 (UniProt Q9H1E3) -0.13
ORC3 isoform 2 (UniProt Q9UBD5) -0.254
NOLC1 isoform 2 (UniProt Q14978) -0.1
NEDD4 isoform 4 (UniProt P46934) -0.083
MRPS22 (UniProt P82650) 0.044
MSTO1 (UniProt Q9BUK6) 0.033
NCAPD2 (UniProt Q15021) -0.071
MYL12B (UniProt O14950) 0.001
NEU1 (UniProt Q99519) -0.009
NA, A0A096LPI6 -0.007
MRPS33 (UniProt Q9Y291) 0.064

— the supplement of paper PMC10849652
